Laboratory results as given in ChEMBL document CHEMBL3988442, “University of Dundee, Small-Polar-MMV Screening Library” (2021).
Values joined by “and” are separate entries in the source; they are usually repeats but may differ in a detail not shown here. Identical values can stand only once. About 40 (0.06%) of roughly 67,000 compounds showed an effect of 50% or more. This excerpt belongs to a sample that is enriched for strong results.

These compounds were tested against T1, Coenzyme A biosynthesis bifunctional protein CoaBC (Mycobacterium tuberculosis (strain ATCC 25618 / H37Rv)) (UniProt P9WNZ1) (assay: Biomol Green assay for MtCoaBC inhibitor, OD650 read). Conditions: 30 µM.
T1 sequence (whole entry): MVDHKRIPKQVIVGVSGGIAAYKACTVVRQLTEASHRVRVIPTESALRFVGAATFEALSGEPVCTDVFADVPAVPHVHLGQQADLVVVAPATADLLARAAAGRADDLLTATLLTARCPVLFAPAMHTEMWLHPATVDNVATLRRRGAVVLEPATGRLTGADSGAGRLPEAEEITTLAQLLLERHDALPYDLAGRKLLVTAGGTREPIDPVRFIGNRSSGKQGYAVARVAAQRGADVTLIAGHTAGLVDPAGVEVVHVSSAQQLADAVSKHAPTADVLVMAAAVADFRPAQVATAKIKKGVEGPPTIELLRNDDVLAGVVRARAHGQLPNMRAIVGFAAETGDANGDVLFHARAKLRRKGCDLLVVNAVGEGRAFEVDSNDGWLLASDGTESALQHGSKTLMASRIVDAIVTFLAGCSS
Format: functional
Design: scale not given: in the data most compounds retested in dose-response had high values
`O=C1CC(c2ccc(O)cc2)c2sc(C(=O)O)c(-c3ccccc3)c2N1` (stereo unspecified) gave a Percent Effect of 1.28%.
`COC1CCN(CCNC(=O)NCC(C)c2cccc(C)c2)CC1` (stereo unspecified) was tested, and the Percent Effect was -16.8%.
`c1cnn([C@@H]2CN(Cc3nccs3)[C@@H]3CCCO[C@@H]32)c1` gave a Percent Effect of 2.08%.
`O=C(NCC1CC1)[C@@H]1C[C@@H]2OCCN[C@@H]2C1` gave a Percent Effect of -1.96%.
`Cc1ccc(-n2c(COCC(=O)O)nc3c(C)cccc32)nc1` showed a Percent Effect of 5.78%.
In the case of `Cn1cc(CN2CC[C@@H]3[C@@H]2CCN3C(=O)c2cccc(F)c2)cn1`, the Percent Effect is reported as 5.07%.
In the case of `CN(Cc1nnc2n1CCC2)S(=O)(=O)c1cc(Br)ccc1Br`, the Percent Effect is reported as 3.23%.
Compound `O=C(COCCOc1ccccc1)NC1CCN(C(=O)C2CC2)CC1` has a Percent Effect of -27.3%.
`COCCC(=O)N1C[C@H]2CC[C@@H]1CN(C1Cc3ccccc3C1)C2` gave a Percent Effect of 2.15%.
Compound `c1cc(COC[C@@]23CCC[C@@H]2CN(C2CCOCC2)C3)ccn1` has a Percent Effect of 6.42%.
`CC1=N[C@@]2(CC[C@@H]3CN(C(=O)NCc4ccccc4C)C[C@@H]32)C(=O)N1` was tested, and the Percent Effect was 0.609%.
`COC[C@@]12CC[C@@H](N3CCOCC3)C[C@H]1CCN(c1cnccn1)C2` gave a Percent Effect of -5.95%.
`CCC1(CNC(=O)NC(c2nnc3n2CCC3)C(C)C)CCC1` (stereo unspecified) showed a Percent Effect of -3.55%.
Compound `O=C([C@@H]1C[C@@H]2CCN(c3cccc(F)c3)C[C@H]2O1)N1CCCC1` has a Percent Effect of -8.02%.
`CNC(=O)[C@H]1C[C@@H]2CN(Cc3cccnc3OC)C[C@@H]2N1C(C)C` gave a Percent Effect of 1.06%.
`Cc1nc(C2CCCN(C(=O)c3cc(Cl)c[nH]3)C2)no1` (stereo unspecified) showed a Percent Effect of 2.57%.
`CC(C)N(Cc1ccc(Cl)c(Cl)c1)C(=O)CCn1cncn1` showed a Percent Effect of 5.9%.
Work on `CC(C)CN1CC[C@@H]2[C@@H]1CCN2S(=O)(=O)c1cn(C)cn1` yielded a Percent Effect of 4.68%.
`Cc1ccc(S(=O)(=O)NCCNC(=O)c2cncnc2C)cc1` was tested, and the Percent Effect was 5.91%.
`O=S(=O)(CCCn1cncn1)Cc1cccc(F)c1` showed a Percent Effect of 3.23%.
For `CCc1ccc(CN2CCN(CCOC)[C@@H]3CS(=O)(=O)C[C@@H]32)cc1`, the Percent Effect was 8.73%.
For `O=S(=O)(CCCn1cncn1)Cc1ccc(F)cc1Cl`, the Percent Effect was 96.3% and 94.5%.
`Cc1nnc(N2C[C@H](Oc3ccccn3)[C@H]3OCCC[C@H]32)s1` was tested, and the Percent Effect was 4.91%.
`Cc1cnc(N2CCN(C)CC2)nc1-c1ccnn1C` showed a Percent Effect of 5.03%.
`CCS(=O)(=O)N1CC[C@H]2CO[C@H](CN(C)C)[C@H]2C1` was tested, and the Percent Effect was -0.203%.
In the case of `O=C(O)COc1ccc(CN2CCCC(CCc3ccccc3)C2)cc1` (stereo unspecified), the Percent Effect is reported as 94.3% and 88.4%.
`O=C(NC1CCC1)[C@@H]1C[C@@H]2CCN(Cc3ccncc3)C[C@H]2O1` gave a Percent Effect of 4.7%.
In the case of `COc1cc(C2CC(=O)c3c(O)cc(O)cc3O2)ccc1O` (stereo unspecified), the Percent Effect is reported as 7%.
Compound `CC(C)CC(=O)N1CC[C@@H]2CN(CC(=O)N(C)C)S(=O)(=O)[C@@H]2CC1` has a Percent Effect of 2.32%.
Compound `O=C(CC1CC1)N1CC[C@H]2[C@@H]1CCC(=O)N2c1cccnc1` has a Percent Effect of 5.4%.
Work on `CCOCCN1CCN(CCc2ccc3c(c2)CCO3)CC1` yielded a Percent Effect of -14.1%.
Work on `Cc1ccc(-n2cc(S(=O)(=O)Nc3cccc(C(=O)O)c3C)cn2)cc1` yielded a Percent Effect of 0.726%.
For `O=C(COCCOc1ccccc1)NC1CCN(c2ncccn2)CC1`, the Percent Effect was -6.77%.
With `Cc1cccc(C(=O)N2CCCC(c3noc(C)n3)C2)n1` (stereo unspecified) the Percent Effect was -20.7%.
`C[C@H]1C[C@H]2CN(C(=O)c3ccncn3)CC[C@@H]2O1` showed a Percent Effect of 3.76%.
Work on `CCc1cnc(N2C[C@H]3CN(Cc4ccc(OC)cc4)C(=O)[C@H]3C2)nc1` yielded a Percent Effect of -3.75%.
`COc1cccc(CN2C[C@H]3CC[C@H]2C3)c1OCCN1CCOCC1` showed a Percent Effect of 4.29%.
Compound `CCCc1cc(C(=O)N2C[C@H]3CC=C(C)C[C@H]3C2)ccn1` has a Percent Effect of 2.3%.
Compound `Cc1noc(C)c1C(=O)N1CC[C@H]2C[C@@H](c3ccncn3)O[C@@H]2C1` has a Percent Effect of -0.386%.
With `Cc1cccc(CN2C[C@@H]3OCCN(C)[C@@H]3C2)n1` the Percent Effect was 4.44%.
In the case of `Cc1nc(-c2ccc(CC(=O)N3CCNC(=O)C3)cc2)cs1`, the Percent Effect is reported as -8.27%.
`Cc1ccc2[nH]c(CO[C@H]3CN(C(=O)C4CC4)C[C@H]3F)nc2c1` was tested, and the Percent Effect was 5.96%.
Compound `COc1ccc(CN2C[C@H]3CCC[C@@H](CN(C)C4CC4)[C@H]3C2)cn1` has a Percent Effect of -25.8%.
`Cc1cnn(CC2CCCN2Cc2nnc(Cc3ccccc3)o2)c1` (stereo unspecified) showed a Percent Effect of 0.119%.
`CN1C[C@@H](F)[C@@H](OCc2nc3ccc(C#N)cc3[nH]2)C1` was tested, and the Percent Effect was 8.8%.
Work on `CC1CCCN(C(=O)c2csc(S(N)(=O)=O)c2)CC1` (stereo unspecified) yielded a Percent Effect of -0.441%.
Work on `Cc1cc(C(=O)NC2CCN(c3ncccc3C#N)CC2)no1` yielded a Percent Effect of -0.609%.
`O=C1CC[C@H]2CN(c3ncc(F)cn3)CC[C@H]2N1CCc1c[nH]cn1` showed a Percent Effect of -3.02%.
Work on `CCOCC1CCN(C(=O)C(c2c(F)cccc2F)N(C)C)CC1` (stereo unspecified) yielded a Percent Effect of -0.163%.
Compound `CC(=O)c1cccc(NS(=O)(=O)c2cc(C)c(C(=O)O)s2)c1` has a Percent Effect of -3%.
With `COc1ccc(CN2CCCC2)cc1Oc1ccc2c(c1)CC(CN)O2` (stereo unspecified) the Percent Effect was 4.1%.
`CN(Cc1ccccn1)C(=O)[C@H]1CO[C@H]2CCN(CC3CC3)C[C@H]2C1` gave a Percent Effect of 1.98%.
`COc1ccc(CN2CCCC2)cc1Oc1ccc(NC(C)=O)cc1` was tested, and the Percent Effect was 1.65%.
`Cc1ncsc1CN1C[C@@H]2COC[C@]2(COc2ccc(C#N)cn2)C1` gave a Percent Effect of 2.8%.
`COCCNC(=O)C[C@@H]1COC[C@H]2CN(CC3CCOCC3)C[C@@H]12` gave a Percent Effect of -2.48%.
For `CN(Cc1cnccn1)C(=O)[C@@]12CNC[C@@H]1CN(Cc1ccccc1)C2`, the Percent Effect was 2.15%.
In the case of `c1ccc(CN2C[C@@H]3COC[C@]3(COCC3CCOCC3)C2)nc1`, the Percent Effect is reported as 9.51%.
With `COc1cc(N2CC[C@@H]3O[C@H](C(=O)NCC4CC4)C[C@@H]32)ncn1` the Percent Effect was -0.37%.
`Cc1cc(CN2CCCC2)cc(Oc2ccc3c(c2)CC(CN)O3)c1` (stereo unspecified) gave a Percent Effect of 3.85%.
Compound `CN1C(Cn2cccn2)C[C@@H]2CN(Cc3ccccn3)CC[C@@H]21` (stereo partly specified) has a Percent Effect of -8.3%.
`Cc1ccc(CN2CCOCC2c2[nH]ncc2C)cn1` (stereo unspecified) gave a Percent Effect of -2.47%.
Work on `Cc1ccc(CN2CC[C@H]3OCC[C@@H](C(=O)NC4CC4)[C@@H]3C2)o1` yielded a Percent Effect of 3.34%.
In the case of `Cn1cc(N2C(=O)CC[C@@H]3[C@H]2CCN3Cc2ccncc2)cn1`, the Percent Effect is reported as 0.381%.
For `CC1CCN(C[C@H]2CN3CC[C@H]2C[C@@H]3CNC(=O)c2ccco2)CC1`, the Percent Effect was -15.2%.
With `O=C(c1cnccn1)N1C[C@@H]2C[C@@H](c3nc(C4CC4)cs3)O[C@@H]2C1` the Percent Effect was 2.75%.
`Cc1ccc(N2CCO[C@H]3CN(Cc4cccnc4)C[C@H]32)nn1` was tested, and the Percent Effect was 3.85%.
